In ChEMBL document CHEMBL1157539, “Thousands of chemical starting points for antimalarial lead identification” (Nature, 2010) one finds Inhibition data, which are given here for 30 molecules.

Type in all cases: functional
Assay [1] concerns Plasmodium falciparum. Briefly: GSK_TCMDC: Inhibition of Plasmodium falciparum 3D7 in whole red blood cells, using parasite LDH activity as an index of growth. Test compounds present at 2uM.
For assay [2], the system named is Plasmodium falciparum. Briefly: GSK_TCMDC: Inhibition of Plasmodium falciparum Dd2 in whole red blood cells, using parasite LDH activity as an index of growth. Test compounds present at 2uM.
Another assay has as its system HepG2. Briefly: GSK_TCMDC: Percent inhibition of human HepG2 cell line. Test compounds present at 10uM.

As to `O=C(O)C(F)(F)F.c1cc(-c2ccc(CNC3CCOCC3)cc2)cc(-c2nc3ccccc3[nH]2)c1`, the Inhibition (commonly the drop in the measured response relative to a control, in per cent) in the assay with Plasmodium falciparum [1] was 100%; in the assay on Plasmodium falciparum [2] it was 100%; in the assay with HepG2, 30%.

With `Cc1ccc(CN2CCN(c3cc4c(cc3Cl)CCN4C(=O)Cc3ccc(Cl)c(NC(=O)Nc4cccc(C#N)c4)c3)CC2)cc1`, the Inhibition came out at 92% in the assay with Plasmodium falciparum [1], 29% in the assay with Plasmodium falciparum [2] and 3% with HepG2.

Turning to `CCCCCCOc1ccccc1C(=O)NCCOc1ccc(Cl)cc1`, the Inhibition in the assay with Plasmodium falciparum [1] is given as 84%; with Plasmodium falciparum [2], 37%; with HepG2, 16%.

Take `N=C(N)NC(=O)Nc1cc(Cl)c(F)c(Cl)c1`: the Inhibition in the assay with Plasmodium falciparum [1] is given as 100%; in the assay with Plasmodium falciparum [2], 64%; in the assay with HepG2, 22%.

Regarding `O=C(Nc1cccc(-c2ccc(CN3CCCC3)cc2)c1)c1ccc(Cl)cc1.O=C(O)C(F)(F)F`, the figures for the Inhibition in the assay on Plasmodium falciparum [1], with Plasmodium falciparum [2] and in the assay on HepG2 were 100%, 47% and 29%, respectively.

Regarding `COc1ccc2nccc([C@@H](O)CN3CCC(NC(=O)c4cc5cccnc5[nH]4)CC3)c2c1.Cl`, the Inhibition in the assay on Plasmodium falciparum [1] is listed as 94%; in the assay with Plasmodium falciparum [2] it was 6%; in the assay with HepG2 it was 0%.

Regarding `COc1cccc(OC2CCN(C(=O)c3cc(C(C)(C)C)nn3Cc3ccccc3)CC2)c1`, the Inhibition turned out to be 100% with Plasmodium falciparum [1], 98% in the assay on Plasmodium falciparum [2] and 3% in the assay with HepG2.

As to `COc1ccc2cc(-c3nc(-c4c(Cl)cccc4Cl)[nH]c3-c3ccnc(NCCC4CCCN4C)c3)ccc2c1.O=C(O)C(F)(F)F` (stereo not given), the Inhibition in the assay with Plasmodium falciparum [1] was determined as 100%; in the assay with Plasmodium falciparum [2] it was 82%; with HepG2, 11%.

Take `c1ccc(CNc2nc(NCCc3c[nH]cn3)nc(N3CCCC4CCCCC43)n2)cc1` (stereo not given): the Inhibition is on record as 98% in the assay with Plasmodium falciparum [1], 100% in the assay on Plasmodium falciparum [2] and 0% in the assay with HepG2.

For the molecule `CN(c1ccc(NC(=O)c2ccc(F)cc2)cc1)C1CCN(Cc2cccc(F)c2)C1.O=C(O)C(F)(F)F` (stereo not given), the results for the Inhibition in the assay on Plasmodium falciparum [1], with Plasmodium falciparum [2] and in the assay with HepG2 were 81%, 74% and 3%, respectively.

Turning to `Cc1ccc2oc3cc(-c4nnn[nH]4)ccc3c(=O)c2c1`, the Inhibition amounted to 97% in the assay on Plasmodium falciparum [1], 96% in the assay with Plasmodium falciparum [2] and 2% in the assay on HepG2.

For `Cl.O=C(Nc1ccc2c(c1)CNCC2)c1ccc(-c2ccc(Cl)cc2)cc1`, the values for the Inhibition with Plasmodium falciparum [1], with Plasmodium falciparum [2] and in the assay on HepG2 were 96%, 28% and 52%, respectively.

Take `Cc1ccc(-c2ccc3c(c2)C=C(C(=O)NC2CCN(CCNC(=O)c4cccc(C(F)(F)F)c4)CC2)CCC3)cc1.O=C(O)C(F)(F)F`: the Inhibition in the assay with Plasmodium falciparum [1] was determined as 100%; in the assay with Plasmodium falciparum [2], 56%; in the assay on HepG2, 25%.

In the case of `O=C(O)C(F)(F)F.Oc1ccc(CCNc2nc(NCc3cccc(OCc4cccc(F)c4)c3)nc(N3CCNCC3)n2)cc1`, the Inhibition in the assay on Plasmodium falciparum [1] came out at 86%; with Plasmodium falciparum [2], 0%; in the assay on HepG2, 27%.

As to `CC(=O)c1ccc(NC(=O)CSc2nc(-c3ccccc3Cl)ns2)cc1`, the results for the Inhibition in the assay with Plasmodium falciparum [1], in the assay on Plasmodium falciparum [2] and in the assay with HepG2 were 89%, 72% and 0%, respectively.

Consider `CC(=O)c1nccc(C)c1N`, for which the Inhibition with Plasmodium falciparum [1] came out at 92%; in the assay on Plasmodium falciparum [2], 0%; in the assay with HepG2, 10%.

On to `c1csc(-c2nc(N3CCCCC3)ncc2-c2ccsc2)n1`, for which the Inhibition with Plasmodium falciparum [1] was found to be 89%; in the assay with Plasmodium falciparum [2], 72%; in the assay on HepG2, 0%.

Consider `CN1CCN(c2ccc3nccc(CCN4CCC(NCc5ccc6c(n5)NC(=O)CO6)CC4)c3n2)CC1.Cl`, for which the Inhibition worked out at 97% with Plasmodium falciparum [1], 3% with Plasmodium falciparum [2] and 9% with HepG2.

For `O=C(Nc1ccc(Oc2ccccc2)cc1)N(CCN1CCCC1)Cc1ccc(-c2ccc(CN3CCNCC3)cc2)cc1.O=C(O)C(F)(F)F`, the figures for the Inhibition in the assay on Plasmodium falciparum [1], with Plasmodium falciparum [2] and in the assay on HepG2 were 88%, 90% and 48%, respectively.

As to `C=CCOc1ccccc1CNCC(O)c1cc(Br)cs1` (stereo not given), the values for the Inhibition in the assay with Plasmodium falciparum [1], in the assay with Plasmodium falciparum [2] and in the assay on HepG2 were 93%, 72% and 25%, respectively.

Turning to `O=C(NCc1cccc(C(F)(F)F)c1)C(c1cc2ccccc2o1)N1CCN(C(c2ccccc2)c2ccccc2)CC1` (stereo not given), the values for the Inhibition in the assay on Plasmodium falciparum [1], in the assay on Plasmodium falciparum [2] and with HepG2 were 91%, 80% and 0%, respectively.

With `Cc1csc2nc(-c3ccccn3)nc(Nc3ccc4ncsc4c3)c12.Cl`, the Inhibition is on record as 85% in the assay on Plasmodium falciparum [1], 91% in the assay on Plasmodium falciparum [2] and 0% in the assay on HepG2.

As for `O=C(/C=C/c1ccc(Cl)c(Cl)c1)NCCCCCN1CCC(NC(=O)Nc2cc(F)ccc2F)CC1`, the figures for the Inhibition in the assay on Plasmodium falciparum [1], in the assay with Plasmodium falciparum [2] and in the assay with HepG2 were 98%, 22% and 78%, respectively.

Turning to `c1ccc2c3c(ccc2c1)Sc1c(ccc2ccccc12)N3`, the values for the Inhibition in the assay on Plasmodium falciparum [1], in the assay on Plasmodium falciparum [2] and with HepG2 were 92%, 31% and 0%, respectively.

Regarding `Nc1nc(N)c2cc(C(F)(F)F)ccc2n1`, the Inhibition in the assay with Plasmodium falciparum [1] is listed as 80%; in the assay on Plasmodium falciparum [2] it was 1%; with HepG2, 8%.

For the molecule `O=C(/C=C/c1ccc(Cl)c(Cl)c1)NCC(CCCN1CCC(c2c[nH]c3ccccc23)CC1)c1ccccc1` (stereo not given), the results for the Inhibition in the assay on Plasmodium falciparum [1], with Plasmodium falciparum [2] and with HepG2 were 100%, 46% and 98%, respectively.

Regarding `CN1CCN(c2ccc(Nc3ccnc4ccc(-c5ccccc5)cc34)cc2)CC1`, the Inhibition in the assay on Plasmodium falciparum [1] is listed as 100%; in the assay with Plasmodium falciparum [2], 100%; with HepG2 it was 20%.

With `CCn1c(=O)c(C(=O)Nc2cc(Cl)c(OC)cc2OC)nc2ccccc21`, the Inhibition in the assay with Plasmodium falciparum [1] is on record as 86%; with Plasmodium falciparum [2], 84%; in the assay with HepG2, 19%.

Consider `Cc1c(CN2CCCCC2)cccc1OCCCNc1nc(NCCc2ccc(O)cc2)nc(N2CCNCC2)n1.O=C(O)C(F)(F)F`, for which the Inhibition stood at 100% in the assay on Plasmodium falciparum [1], 23% in the assay with Plasmodium falciparum [2] and 26% in the assay on HepG2.

For `CN1CCC(NCc2cccc(-c3ccc(S(=O)(=O)NCc4ccccc4)cc3)c2)CC1.O=C(O)C(F)(F)F`, the Inhibition in the assay on Plasmodium falciparum [1] is recorded as 100%; in the assay with Plasmodium falciparum [2], 93%; in the assay on HepG2, 61%.
